“And” between values parts separate entries of the source, which are not always exact repeats. Equal entries are not always repeated. Inconclusive results are not listed. The source made the active and inactive calls. Unless noted, the call rests on the fitted dose curve; in most records, active means well fitted curve in the direction sought with a large enough effect; inconclusive means small, poorly fitted or top-dose-only effect, or another doubt; inactive means no such curve, though single readings can be large; an effect the other way counts as inactive or inconclusive.

Test [1] can be described thus: qHTS for inhibitors of adenylyl cyclases using a fission yeast platform: a pilot screen against the NCATS LOPAC library (AID 1347410). The method, boiled down:
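Inhibition of GNAS-stimulated AC9 activity in S. pombe was inferred from derepression of a PKA-repressed fbp1-GFP reporter, measured as cytometric fluorescence after 18 h at 30C with compounds at up to 57 µM.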
In general terms: qHTS replaces the single test concentration by a dilution series.

Test [2] is described as follows: Validation qHTS assay for inhibitors of Activation Induced Cytidine Deaminase (AID): UDG Counterscreen signal (AID 1347427). Further: potency means the concentration at half of the fitted maximal effect. The method, boiled down:
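Counterscreen read of UDG activity (2 U/mL, 4/3x) in the FRET deamination format with AID (1 uM, 4/3x), DJC20/DJC23 substrates (250 nM, 4x), 4 h at room temperature. NaOH stop, fluorescence at 560 ex/665 em.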

Test [3] deals with Single-stranded DNA cytosine deaminase (Homo sapiens) (UniProt Q9GZX7). The test can be described thus: Validation qHTS assay for inhibitors of Activation Induced Cytidine Deaminase (AID): AID signal (AID 1347429). The method, boiled down:
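FRET deamination assay: 1 uM AID (4/3x stock) with UDG, compound up to 114 uM, then 250 nM DJC20/DJC23 substrate (4x stock) for 4 hr at room temperature. NaOH added, 30 min; fluorescence read 540/590 nm.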

The target of test [4] is Calcium and integrin-binding protein 1 (Homo sapiens) (UniProt Q99828). The test can be described thus: Validation qHTS for Identification of Calcium Integrin Binding protein 1 (CIB1) Competitor (AID 1508618). An outline of the steps: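 In this qHTS validation, the LOPAC set (up to 114 uM) was tested for blocking CIB1 binding to a fluorescein-tagged alphaIIb peptide, with FP detection at 480/540 nm.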
Calcium and integrin-binding protein 1 (Homo sapiens), sequence (Q99828 whole entry, looked up): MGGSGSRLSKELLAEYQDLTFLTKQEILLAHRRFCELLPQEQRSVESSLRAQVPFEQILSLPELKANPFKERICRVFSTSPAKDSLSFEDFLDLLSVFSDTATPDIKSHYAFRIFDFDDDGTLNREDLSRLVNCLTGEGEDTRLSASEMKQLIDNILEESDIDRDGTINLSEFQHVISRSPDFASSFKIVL

For test [5], the target named is Papain (Carica papaya) (UniProt P00784). The test can be described thus: Primary qHTS assay for inhibitors of the protease papain (AID 1645873).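 Further: papain turnover of Z-FR-AMC read as the AMC fluorescence gain over 10 min.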 Further: potency means the concentration at half of the fitted maximal effect.
Papain (Carica papaya), sequence (P00784 whole entry, looked up): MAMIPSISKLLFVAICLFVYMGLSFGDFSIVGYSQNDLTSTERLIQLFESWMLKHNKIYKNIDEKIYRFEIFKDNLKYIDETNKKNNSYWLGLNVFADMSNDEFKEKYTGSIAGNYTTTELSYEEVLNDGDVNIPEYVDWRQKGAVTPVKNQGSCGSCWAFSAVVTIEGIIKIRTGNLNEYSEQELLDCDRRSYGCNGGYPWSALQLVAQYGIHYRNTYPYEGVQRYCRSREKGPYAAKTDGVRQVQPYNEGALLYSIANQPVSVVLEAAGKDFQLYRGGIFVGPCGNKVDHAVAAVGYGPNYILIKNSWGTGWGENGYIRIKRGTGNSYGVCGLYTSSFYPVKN
The nature of test [6]: Primary qHTS for inhibitors of La Crosse Virus (LACV) - induced cell death in SH-SY5Y cells (AID 1508616). Further: potency means the concentration at half of the fitted maximal effect. The method, boiled down: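 SH-SY5Y cells (6000/well) plated 24 h, then given compounds by pin transfer and LACV at 0.01 MOI for 6 days at 37C. Viability measured by ATPLite luminescence, normalized to infected DMSO and uninfected DMSO.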
Test [7] can be described thus: Primary qHTS for small molecule stabilizers of the endoplasmic reticulum resident proteome: Secreted ER Calcium Modulated Protein (SERCaMP) assay (AID 1508630). The method, boiled down: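 GLuc-SERCaMP-expressing SH-SY5Y cells, pretreated 16 h with compound, are challenged with thapsigargin to empty ER calcium stores; after 4 h, coelenterazine is added directly to the medium and luminescence is imaged.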

In test [8] the target is Cytochrome P450 2C9 (Homo sapiens) (UniProt P11712). The experiment in a line: Cytochrome P450 family 2 subfamily C member 9 (CYP2C9) small molecule antagonists: luciferase biochemical (cell-free) qHTS assay (AID 1645842; active means well fitted curve in the direction sought with a large enough effect in the repeat runs; an effect the other way counts as inactive or inconclusive; further: series mostly up to about 57 µM; nearly all actives have a fitted effect of over 55% in size). The method, boiled down: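 Luminescence, after 20 min with luciferin detection reagent, reflected CYP2C9 turnover during a 1 h NADPH-driven reaction at 37C. Enzyme-substrate mix contained 0.4% bovine serum albumin and was preincubated with compound 10 min at room temperature.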
Cytochrome P450 2C9 (Homo sapiens), sequence (P11712 whole entry, looked up): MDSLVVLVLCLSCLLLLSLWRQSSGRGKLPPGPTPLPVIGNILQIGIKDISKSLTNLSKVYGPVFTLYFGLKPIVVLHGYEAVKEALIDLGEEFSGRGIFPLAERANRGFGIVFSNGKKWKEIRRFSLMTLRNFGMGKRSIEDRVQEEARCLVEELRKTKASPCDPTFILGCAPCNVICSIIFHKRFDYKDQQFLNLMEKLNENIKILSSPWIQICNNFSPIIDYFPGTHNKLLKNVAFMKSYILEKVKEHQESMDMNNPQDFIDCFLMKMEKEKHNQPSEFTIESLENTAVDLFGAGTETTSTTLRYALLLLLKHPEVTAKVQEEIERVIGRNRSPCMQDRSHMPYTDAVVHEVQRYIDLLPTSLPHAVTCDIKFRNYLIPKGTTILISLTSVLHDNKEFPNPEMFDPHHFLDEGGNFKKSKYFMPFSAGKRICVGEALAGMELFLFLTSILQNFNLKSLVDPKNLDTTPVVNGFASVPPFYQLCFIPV

A short description of test [9]: Counterscreen qHTS for small molecule stabilizers of the endoplasmic reticulum resident proteome: GLuc-NoTag assay (AID 1508627).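 Further: SH-SY5Y cells given compound then 100 nM thapsigargin to empty ER calcium; series mostly up to about 76 µM.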 The method, boiled down:
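SH-SY5Y cells stably expressing constitutively secreted GLuc (no SERCaMP tag) were pre-incubated 5 h, treated with compound for 19 h, then 100 nM thapsigargin for 4 h at 37C; medium GLuc read by coelenterazine luminescence.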
In general terms: Counterscreens check selectivity or assay interference.

Test [10] in a line: Confirmatory qHTS for small molecule stabilizers of the endoplasmic reticulum resident proteome: Secreted ER Calcium Modulated Protein (SERCaMP) assay (AID 1508628). Further: potency means the concentration at half of the fitted maximal effect; nearly all actives have a fitted effect of over 40% in size. An outline of the steps:
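SH-SY5Y cells stably expressing GLuc-SERCaMP, treated 16 h with compound (primary 1.53, 7.67, 38.3 uM; confirmation 11 concentrations, up to 76.6 uM), then 100 nM thapsigargin for 4 h. Secreted Gaussia luciferase in medium read by coelenterazine luminescence.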

Test [11] can be described thus: Cell Viability qHTS for small molecule stabilizers of the endoplasmic reticulum resident proteome (AID 1508629).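 Further: potency means the concentration at half of the fitted maximal effect; compound exposure about 46 h in total before the viability read.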 The settings on record: cell viability counter-screen, 100 nM thapsigargin for final 4 h.

Single-stranded DNA cytosine deaminase (Homo sapiens), sequence (Q9GZX7 whole entry, looked up): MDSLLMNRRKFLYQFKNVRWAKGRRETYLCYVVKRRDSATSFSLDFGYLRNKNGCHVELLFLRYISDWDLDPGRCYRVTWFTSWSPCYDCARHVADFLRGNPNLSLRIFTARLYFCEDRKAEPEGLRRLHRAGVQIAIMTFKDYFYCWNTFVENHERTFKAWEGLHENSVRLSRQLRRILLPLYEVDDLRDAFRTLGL

For `C=CCNc1ncnc2ccc(Br)cc12`, the result in test [1] was inactive. Moreover, the Potency result in [2], in [3], in test [4] and in [5] was “inactive” throughout.

As to `CCC1(O)CC2CN(CCc3c([nH]c4ccccc34)[C@@](C(=O)OC)(c3cc4c(cc3OC)N(C)C3[C@]45CCN4CC=C[C@@](CC)([C@@H](OC(C)=O)[C@]3(O)C(=O)OC)[C@H]45)C2)C1` (stereo partly specified), the Potency result in test [2], in test [3], in test [6] and in [7] was “inactive” in each case.

As for `Cc1cc2c(cc1Cl)N(C(=O)Nc1ccnc3ccccc13)CC2`, the call in test [1] was inactive. Moreover, the Potency result in [3], in test [6], in test [4] and in [5] was “inactive” throughout.

In the case of `O=C1OC(=O)C2C3CCC(O3)C12` (stereo unspecified), the outcome in test [1] was inactive. Besides, the Potency result in test [3], in test [4], in [7] and in test [5] was “inactive” each time.

On to `CSC(=N)N`, for which, in test [1], the call was inactive. For the same molecule, the Potency entry in [3], in test [6], in test [4], in test [7] and in test [5] was “inactive” throughout.

As to `CCCCCCCCCCCCCCSCC(=O)O`, the call in test [1] was inactive. The Potency entry in [2], in test [6], in test [4], in [7] and in test [5] was “inactive” in each case.

As to `N[C@@H](CCC(=O)N[C@H](CSN=O)C(=O)NCC(=O)O)C(=O)O`, the molecule was classed as inactive in test [1]. Besides, the Potency result in test [3], in [6], in test [7] and in test [5] was “inactive” in each case.

With `COc1cc([C@@H]2c3cc4c(cc3[C@H](O)C3COC(=O)[C@@H]32)OCO4)cc(OC)c1OC` (stereo partly specified), the result in [1] was inactive. For the same molecule, the Potency entry in [2], in test [3], in [4] and in test [5] was “inactive” throughout.

For the molecule `O[Si](CCCN1CCCCC1)(c1ccc(F)cc1)C1CCCCC1` (stereo unspecified), in test [1], the molecule was called inactive. Besides, the Potency result in test [2], in test [3], in test [4] and in test [5] was “inactive” each time.

As to `O=C(O)/C=C/c1cnc[nH]1`, the Potency entry in test [2], in [3], in [6], in [4] and in test [5] was “inactive” throughout.

`CCN(CC)CCCCCCCCOC(=O)c1cc(OC)c(OC)c(OC)c1`: in test [1], the molecule was called inactive. Besides, the Potency result in test [3], in test [4], in test [7] and in test [5] was “inactive” in each case.

In the case of `N=C(N)c1ccc(OCCCCCOc2ccc(C(=N)N)cc2)cc1` (tested in a mixture with another compound), the Potency entry in test [4], in test [7] and in [5] was “inactive” in each case.

For `C=CC1(C)CC(=O)C2(O)C(C)(O1)C(OC(C)=O)C(O)C1C(C)(C)CCC(O)C12C` (stereo unspecified), the Potency result in test [2], in test [3], in test [6], in [4] and in [7] was “inactive” each time.

Take `O=c1cc(-c2ccccc2F)[nH]c2cc3c(cc12)OCO3`: in test [1], the molecule was called inactive. Further, the Potency result in [2], in [3], in test [4] and in test [7] was “inactive” each time.

For `CCN(c1nc(N)c(C(=O)N=C(N)N)nc1Cl)C(C)C`, in [1], the molecule was classed as inactive. The Potency entry in test [2], in [3], in test [4] and in test [5] was “inactive” each time.

As to `O=C(O)C1=CC(=C(c2ccc(O)c(C(=O)O)c2)c2ccc(O)c(C(=O)O)c2)C=CC1=O`, in test [1], the molecule was classed as inactive. The Potency was 89.1 µM (active) in test [2] and 7.94 µM (active) in [5].

With `CC(=O)NNC(=O)N1Cc2ccccc2Oc2ccc(Cl)cc21`, the molecule was called inactive in [1]. Moreover, the Potency result in [2], in test [3], in [4], in test [7] and in [5] was “inactive” throughout.

Regarding `O=c1cc(-c2ccccc2)[nH]c2nc(Cl)ccc12`, the molecule was classed as inactive in [1]. Besides, the Potency entry in test [2], in test [3], in test [4], in [7] and in [5] was “inactive” each time.

For the molecule `Nc1nc2ccc(Cl)cc2c2nc(-c3ccco3)nn12`, the outcome in test [1] was inactive. Further, the Potency result in [3], in test [4] and in [7] was “inactive” each time. In addition, the Potency in [5] was 22.4 µM (active).

Turning to `CN(C)S(=O)(=O)c1ccc2c(c1)/C(=C/c1cc3c([nH]1)CCCC3)C(=O)N2`, the Potency result in test [4] and in [5] was “inactive” in each case.

Turning to `CCN1C(=O)C=CC1=O`, the result in [1] was inactive. Also, the Potency entry in [3], in [6], in test [4], in test [7] and in [5] was “inactive” each time.

Consider `CC(C)NC[C@H](O)COc1cccc2ccccc12`, for which the Potency entry in [6], in test [4], in test [7] and in test [5] was “inactive” throughout. The outcome in test [8] was inactive.

As to `CC#CCOC(=O)c1c(C)nc2sc3c(c2c1N)CCC(O)C3` (stereo unspecified), the molecule was called inactive in test [1]. The Potency result in [3], in test [6], in [4], in test [7] and in test [5] was “inactive” each time.

Consider `CCCCCCCCCCC(C)(C)C(=O)Nc1c(OC)cc(OC)cc1OC`, for which, in test [1], the molecule was classed as inactive. The Potency result in test [3], in [6], in test [4], in test [7] and in test [5] was “inactive” throughout.

Consider `N#CC(=C(\N)Sc1ccccc1N)/C(C#N)=C(/N)Sc1ccccc1N`, for which the call in [1] was inactive. For the same molecule, the Potency entry in test [2], in [3] and in [7] was “inactive” in each case.

Turning to `CC(C)(C)c1cc(/C=C(\C#N)C(N)=S)cc(C(C)(C)C)c1O`, the outcome in test [1] was inactive. The Potency result in [2], in [3], in test [6] and in test [5] was “inactive” in each case.

With `CCCCCCCC/C=C\CCCCCCCC(=O)NCCc1ccc(O)c(O)c1`, the molecule was called inactive in test [1]. The Potency result in test [3], in [4], in test [9] and in test [5] was “inactive” in each case. Moreover, the Potency in test [6] was 2.82 µM (active); in test [10], 5.01 µM (active); in [11] it was 3.98 µM (active) and 7.08 µM (active).

Take `N=C(N)SCCc1cnc[nH]1`: the molecule was classed as inactive in test [1]. The Potency entry in [2], in test [3], in [6] and in test [5] was “inactive” throughout.

Regarding `S=C(S)N1CCCC1`, the Potency entry in test [3], in test [4], in [7] and in test [5] was “inactive” in each case.

Regarding `CC(C)(CO)Cc1cc(C(C)(C)C)c(O)c(C(C)(C)C)c1`, in test [1], the outcome was inactive. In addition, the Potency entry in test [2], in test [3], in test [4], in test [7] and in test [5] was “inactive” throughout.

Consider `O=c1[nH]c(=S)[nH]c(-c2ccccc2)c1Cc1c(O)ccc2ccccc12`, for which the molecule was classed as inactive in [1]. The Potency entry in [3], in test [6], in test [4] and in test [7] was “inactive” each time.
